Laboratory results reported in PubChem BioAssay (NCI).
This is part of a sample that, as a whole, favours compounds with a hit. Of some 83,000 tested, about 20% had one in any assay.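 Assay: single dose, 48 h. Readout: percent growth (0 = no net growth; negative = cell death). Active: <10.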 Unmarked numbers belong to inactive results. Calls of active or inactive are those of the source.

What was measured:
Experiment in all cases: NCI-60 one-dose screen, 48 h (100 = growth as untreated, 0 = no growth, -100 = all killed)
Settings in all cases: 10 µM
[1] = test system: BT-549 breast
[2] = test system: MDA-MB-435 melanoma
[3] = test system: SW-620 colon
[4] = test system: MCF7 breast
[5] = test system: HCC-2998 colon
[6] = test system: KM12 colon
[7] = test system: HCT-116 colon

Row | SMILES | growth [1] | growth [2] | growth [3] | growth [4] | growth [5] | growth [6] | growth [7]
1 | CC1(C)N=C(N)N=C(N)N1c1ccc(CCc2ccccc2)c(Cl)c1 | 35.6% | 16.2% | 17.6% | 13.4% | 15.3% | 13.5% | 
2 | COc1cc(-c2cc(/C=C3\C(=O)Nc4ccccc43)[nH]n2)cc(OC)c1OC | 34.7% | 38.7% | 60.2% |  | 87.4% | 10.3% | 47.3%
3 | O=C(NN1C(=O)CSC1c1ccc(Cl)cc1)c1cccnc1 (stereo not given) | 102% | 87.3% |  | 111% |  | 94.2% | 86.9%
4 | COc1ccc(-c2nn(-c3cccc(NC(=O)Nc4ccccc4)c3)cc2-c2ccncc2)cc1Cl | -40.9% (active) | -66.5% (active) | -19.7% (active) | 0.285% (active) | -71.1% (active) | -16.2% (active) | 
5 | Cc1ccc(NC(=O)Nc2c(Cl)cccc2Cl)cn1 | 118% | 38.3% | 127% | 91.8% | 104% | 105% | 
6 | CCN(CCCCCCCCCCN1CC(=O)N(CCCCCCCCCCN(CC)Cc2ccccc2OC)CC1=O)Cc1ccccc1OC | -50.7% (active) | -72% (active) |  | -89.2% (active) |  | -76.2% (active) | -95.2% (active)
7 | CC(C)=CCc1cc(O)cc2c1OC(C=C(C)C)C1=C2C(=O)C2=C(NCCS2(=O)=O)C1=O (stereo not given) | 18.3% | -56.4% (active) | 4.68% (active) | -54.5% (active) |  | 43.3% | 
8 | CCCCCCc1cc(N=Nc2ccc(S(=O)(=O)Nc3cc(C)nc(C)n3)cc2)c(O)cc1O | 89.9% | 100% | 113% | 92.7% | 101% | 104% | 
9 | CCN(CCCCCCN1CC(=O)N(CCCCCCN(CC)Cc2ccccc2OC)CC1=O)Cc1ccccc1OC | 87.8% | 85.9% |  | 83.6% |  | 65.5% | 37.6%
10 | CN(C)CCN=c1nc2c(c(N)n1-c1ccccc1)c(=S)n(-c1ccccc1)c(=S)n2-c1ccccc1 | 4.45% (active) | -64.5% (active) | -59.1% (active) | 17.9% | -39.6% (active) | 0.204% (active) | 
11 | COc1cc(Cl)cc(-c2nn(-c3cccc(NC(=O)Nc4cc(C(F)(F)F)cc(C(F)(F)F)c4)c3)cc2-c2ccncc2)c1 | 6.61% (active) | -19.5% (active) | 7.18% (active) | 3.81% (active) | 9.5% (active) | 12.2% | 
12 | COc1ccccc1CNCCN1C(=O)c2ccc3c4c(ccc(c24)C1=O)C(=O)N(CCNCc1ccccc1OC)C3=O | -94% (active) | -80.2% (active) |  | -69.2% (active) |  | -96.6% (active) | -92.6% (active)
13 | CSCCCNC(=O)c1ccc2c(c1)/C(=C/c1[nH]c(C)cc1C)C(=O)N2 | 9.33% (active) | 13.4% | 28.9% |  | 30.3% | 17.1% | 3.75% (active)
14 | Cc1cccc(Cl)c1NC(=O)c1ccc2nc(NC(=O)NC3CCN(C)CC3)sc2c1 | 98.2% | 82.9% | 98.4% | 94% | 105% | 105% | 
15 | Cc1cc(O)c(C(C)(C)C)cc1Sc1cc(C(C)(C)C)c(O)cc1C | 65.9% | 54.8% |  | 34.7% |  | 47% | 29%
16 | O=[N+]([O-])c1ccc(Oc2cc(Cl)c(Cl)cc2Cl)c(C(F)(F)F)c1 | 110% | 95.6% | 106% | 97.9% | 123% | 101% | 
17 | O=C1N=NC2=C1c1c3ccccc3c(O)n1CC2 | 110% | 99.8% | 106% | 94.2% | 101% | 109% | 
18 | COc1cc(-c2cc(/C=C/C(=O)c3ccc(N)cc3)[nH]n2)cc(OC)c1OC | -28.7% (active) | 6.15% (active) | -38.1% (active) |  | -75.4% (active) | -35.1% (active) | 
19 | O=C(CC(c1ccccc1)N1CCOCC1)c1ccccc1 (stereo not given) | 89.8% | 89.7% |  | 32.2% |  | 23% | 34.5%
20 | COc1cccc(C(=O)Nc2ccc(CN3CCc4nc5cc(OC)c(OC)cc5cc43)cc2)c1 | 65% | 39.5% | 59% | 12% | 14.1% | 16.4% | 
21 | COc1ccc(-c2nn(-c3cccc(NC(=O)c4cccc(C(F)(F)F)c4)c3)cc2-c2ccncc2)cc1Cl | 35% | -67.9% (active) | 36% | 9.92% (active) | 33.6% | 15.4% | 

Row | SMILES | growth [1] | growth [2] | growth [3] | growth [4] | growth [5] | growth [6] | growth [7]
22 | CN(C)C(=S)N/N=C\C=N/NC(=S)N(C)C | 81% | 67% | 64.1% | 12% |  | 81.5% | 
23 | FC(F)(F)c1ccc(-c2cnc(Cl)nc2N2CCC3(CC2)OCCO3)cc1 | 97.1% | 101% | 103% | 98.9% | 102% | 96.3% | 
24 | O=C1OCC2=C1C(c1cccc(Cl)c1)c1cc3c(cc1N2CCO)CCC3 (stereo not given) | 8.33% (active) | -49.5% (active) | 16% | 14.1% |  | -47.4% (active) | 
25 | COc1ccc(Nc2nc3ccc(NC(=O)NC4CCCCC4)cc3[nH]c2=O)cc1 | 87.7% | 105% | 108% | 83% | 104% | 87.1% | 
26 | COc1cc2cc3c(nc2cc1OC)CCN3Cc1ccc(NC(=O)c2ccc(Cl)c(C(F)(F)F)c2)cc1 | 112% | 95.6% | 114% | 15% | 91.2% | 109% | 
27 | Clc1ccccc1N=Cc1ccc2c(c1)OCO2 | 78.2% | 99.8% | 114% | 90.5% | 103% | 98.8% | 
28 | O=C(Cc1csc2nc(-c3ccc(Cl)cc3)cn12)N/N=C/c1ccccc1O | 62.6% | 67.4% |  | 42.5% |  | 36.5% | 36.6%
29 | CCN(CC)CCSCCN(CC)CC | 105% | 101% | 99.2% | 99.1% | 119% | 107% | 
30 | Clc1nc(Cl)c2c(ncn2C/C=C\Cn2cnc3c(Cl)nc(Cl)nc32)n1 |  | -44.9% (active) | -92.2% (active) | -1.6% (active) |  | -94.5% (active) | -15.4% (active)
31 | COc1cc(C)ccc1C(=O)c1ccc(C)cc1OC |  | -69.8% (active) | 10.1% | 21.1% | 40% | 22.1% | 24.8%
32 | CCOC(=O)CNC(=O)CCCCSc1ncnc2nc[nH]c12 |  | 110% | 107% | 91.9% | -18% (active) | 108% | 101%
33 | C[N+](C)(C)c1ncnc2nc[nH]c12 |  | 95.3% | 120% | 90.8% | -10.1% (active) | 110% | 97.3%
34 | CNc1ccc(CSc2ccc(C)cc2)cc1 |  | 85.2% | 93.7% | 77% |  | 62.4% | 93.6%
35 | COc1cc(CNc2ccccc2C(=O)N2CCN(C(=O)c3cc(-c4cc(OC)c(OC)c(OC)c4)n4nc(-c5ccccc5)cc4n3)CC2)cc(OC)c1OC |  | -47.6% (active) | 26.3% | 6.61% (active) | 40.3% | 17.8% | 21.6%
36 | O=C1/C(=C\c2cn(C(=O)c3ccc(Cl)cc3)c3ccccc23)c2ccccc2N1C(=O)c1ccc(Cl)cc1 |  | 97.6% | 93.1% | 71.1% |  | 24.3% | 65.1%
37 | CN(C)CCNC(=O)c1cccn2c(=O)c3cc4ccccc4cc3nc12 |  | -68.6% (active) | -11.9% (active) | 4.71% (active) |  | -10.2% (active) | -41% (active)
38 | COc1ccc(/C=C/C(=O)Nc2ccc(-c3nc4ccc(OC)cc4s3)cc2)cc1 |  | 102% | 114% | 85.3% | 110% | 111% | 105%
39 | Cc1cc(C)c(CCc2cc(C)c(C)cc2C)cc1C |  | 98% | 105% | 105% | 101% | 106% | 106%
40 | O=C(Nc1ccc(Cl)c(Cl)c1)Nc1c(Oc2ccc(Cl)c(Cl)c2)ccc(Cl)c1S(=O)(=O)O |  | -31.4% (active) | 23.6% | 24.6% | 25.2% | 33.2% | 23.5%
41 | CC1(O)CCC2CC3OC3(C)CCC3OC3(C)CCC1C2(C)C (stereo not given) |  | 107% | 99.6% | 103% |  | 111% | 100%
